Assay outcomes (PubChem)
Abeta yeast res: qHTS for compounds that reverse cellular toxicity of Amyloid beta (A-beta) peptide in yeast: Primary Screen | Potency, µM (series often up to 46.1 µM), most hits filed as activators | yeast expressing A-beta42, growth rescue, OD600, 48 h; response scale: 0% DMSO, 100% iron-clioquinol control | hit rate 0.063% among 410,000; further: nearly all actives have a fitted effect of over 55% in size
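Yeast A-beta toxicity model in growth medium with pinned compounds, 48 h at 30 C; growth read as absorbance at 600 nm. Normalized to FeCl3/clioquinol equimolar mix (positive) and DMSO (negative).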
FUS suppressor: qHTS for Suppressors of FUS Proteinopathy: Primary screen using FUS-linked yeast assay; S. cerevisiae FUS-expressing, growth rescue, OD600, 24 h; Potency, µM (series often up to 76.6 µM), usual class: activators; AID 1347120, 2019; hit rate 0.24% among 390,000;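 further: plate controls were DMSO vehicle for no effect and reference control for full effect; nearly all actives have a fitted effect of over 55% in size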
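S. cerevisiae expressing FUS from galactose induction served as the toxicity model. Growth after 24hr at 30C, read as absorbance at 600 nm, indicates suppression of toxicity; compounds dosed at several concentrations.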
TDP-43 yeast inh: qHTS of TDP-43 Inhibitors. hit rate 1.8% among 410,000. Potency, µM (titrated, usually from 46.1 µM), for inactives: top-dose growth rescue (activation), actives largely listed as activators. AID 652104, 2013. TDP-43 expressing yeast growth rescue, BacTiter-Glo, 24 h; further: % of control where 0% means no effect; nearly all actives have a fitted effect of over 50% in size
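Luminescence from BacTiter-Glo reports growth of TDP-43-expressing yeast after 24 hr at 30 deg C with compound. Cells were raffinose-pregrown to mid-log, then seeded in galactose medium at OD600=0.02.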
Mito fusion act: qHTS Assay for Small Molecule Inhibitors of Mitochondrial Division or Activators of Mitochondrial Fusion. S. cerevisiae fusion-defective mutant growth rescue, CellTiterGlo 48 h. Potency, µM (highest dose often 46.1 µM), for the others: at the highest dose growth rescue (activation), most hits filed as activators. hit rate 0.23% among 320,000; further: % of control where 0% means no effect; nearly all actives have a fitted effect of over 45% in size
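Temperature-sensitive fusion-defective S. cerevisiae (e.g. fzo1-1, mgm1-5) were grown with compound in YPEG medium (3% ethanol, 3% glycerol) for 48 hours at 37C. Growth rescue was measured as viability by CellTiterGlo luminescence after 10 minutes at ambient.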
aSyn yeast inh: qHTS of alpha-syn Inhibitors; Yeast expressing alpha-synuclein, growth rescue, BacTiter-Glo, 24 h; Potency, µM (highest dose often 46.1 µM), inactives show at the top dose growth rescue (activation), actives largely listed as activators; hit rate 0.14% among 370,000; AID 652106, 2013; further: % of control where 0% means no effect; nearly all actives have a fitted effect of over 65% in size
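Readout is rescue of growth in alpha-synuclein-expressing yeast, so inhibitors of toxicity appear as activators. Growth after 24 hr at 30 deg C in galactose medium is quantified by luminescence.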
An asterisk follows results filed as active; i = inactive; ? = inconclusive; . = no result shown. This is a sample that favours compounds with a hit; in the whole collection about 2.2% have one here. The call rests on the fitted dose curve; in most records, active means well fitted curve in the direction sought with a large enough effect; inconclusive means small, poorly fitted or top-dose-only effect, or another doubt; inactive means no such curve, though single readings can be large; an effect the other way counts as inactive or inconclusive. Potency means the concentration at half of the fitted maximal effect.

SMILES	Abeta yeast res	FUS suppressor	TDP-43 yeast inh	Mito fusion act	aSyn yeast inh
Cc1cccc(NC(=S)NNC(=O)COc2ccc(Cl)cc2Cl)c1	i	i	9.3%	22.4µM*	-5.8%
COc1ccccc1/C=C1\SC(=O)N(CC(=O)NCCCn2ccnc2)C1=O	i	i	-8.3%	-0.1%	-2.8%
CC1(C)Cc2cccc(OCC(=O)N3CCN(S(=O)(=O)c4ccc(F)cc4)CC3)c2O1	i	i	15.1%	-2.4%	5.3%
O=C(NC(=S)NCc1ccccc1)c1cccs1	?	i	12.6µM*	-8.9%	-13.4%
CN1C(=O)c2ccccc2Sc2ccc(NC(=O)c3ccccc3F)cc21	i	i	17.8µM*	.	.
COc1cccc(CSc2nnc(CSc3nc4nc(C)cc(C)n4n3)s2)c1	i	i	20µM*	14.8%	2.4%
Cc1c(CCC(=O)N2CCC[C@H]2C(=O)O)c(=O)oc2cc3oc4c(c3cc12)CCCC4	i	?	20µM*	7.2%	11.7%
C=CCC[C@@H](Cc1ccc(F)cc1)C(=O)OC[C@H](Cc1c[nH]c2ccccc12)NC(=O)[C@H](CC=C)CC(=O)N(CCO)Cc1ccccc1	i	?	13.3%	.	-4.8%
Cc1csc(NC(=O)CCc2c(C)nc3cc(-c4ccc(Cl)cc4)nn3c2C)n1	i	i	29.1%	5.4%	8.1%
CCc1ccccc1N1CC(c2nc3ccccc3n2CCC2CCCCC2)CC1=O (stereo not drawn)	i	?	-89.5%	.	.
COc1ccc(N2C(=O)CSC23C(=O)N2c4c(cccc43)C(C)=CC2(C)C)cc1 (stereo not drawn)	i	i	-16.1%	-6.2%	15.8µM*
CC(=O)c1ccc(C(=O)Nc2nnc(-c3ccc(Cl)cc3)o2)cc1	6.31µM*	i	10µM*	.	3.16µM*
COc1ccc(-c2noc(=O)n2Cc2ccccc2Cl)cc1	i	i	20µM*	25.0%	4.4%
COc1ccc(CCn2c3c(c(=O)[nH]c2=S)CN(CC(C)C)CN3)cc1OC	.	.	.	.	-1.3%
CCOc1cc2c(cc1OCC)C(c1ccc(F)cc1)NCC2 (stereo not drawn)	i	i	7.7%	.	-0.4%
C=CCN1[C@@H](C)COc2cccc(N3CCSCC3)c2S1(=O)=O	.	i	.	.	.
COC(=O)c1sc(-c2ccc(C(C)(C)C)cc2)cc1NC(=O)CSCC(=O)O	i	28.2µM*	15.0%	15.0%	-22.3%
CC(NC(=O)COC(=O)c1ccc[nH]c1=O)c1ccccc1 (stereo not drawn)	i	i	-12.9%	.	-1.7%
CSc1ccccc1NC(=O)c1cc(C(C)C)on1	i	i	11.2µM*	1.2%	1.4%
N#Cc1cnc(SCC(=O)c2ccccc2)nc1N	i	i	21.0%	-6.4%	0.4%
COc1ccc(Cl)cc1NC(=O)c1c(-c2ccccc2)noc1C	i	i	0.0%	4.7%	-7.3%
c1ccc(CNc2ncnc3sccc23)cc1	i	i	?	?	-22.7%
O=C(CNC(=O)c1cccc(F)c1)OCCOc1cccc(Cl)c1	i	i	12.6µM*	7.6%	8.4%
COc1ccc([N+](=O)[O-])cc1NC(=O)C(C)OC(=O)/C=C/c1ccco1 (stereo not drawn)	i	.	25.1µM*	13.8%	-10.3%
O=C(NN=C1CCCCCC1)NC1CCCCC1	i	i	-3.7%	-4.1%	-10.2%
SMILES	Abeta yeast res	FUS suppressor	TDP-43 yeast inh	Mito fusion act	aSyn yeast inh
CN(Cc1ccc(Cl)cc1)C(=O)CCl	i	i	15.8µM*	2.2%	-4.9%
CCOC(=O)/C(=N/Nc1ccc(OC)cc1)N1CCCc2ccccc21	i	i	12.6µM*	2.2%	0.4%
Cc1ccc(Cc2c(-c3ccccc3)nc3ccc(Br)cn23)cc1	i	i	22.4µM*	.	17.8%
CC(CCO)Nc1nc2c(c(=O)n(C)c(=O)n2C)n1Cc1ccc(Br)cc1 (stereo not drawn)	i	i	5.7%	.	.
O=C(Nc1cccc(C(F)(F)F)c1)c1cc(-c2ccco2)on1	i	i	-2.0%	7.0%	-2.4%
Cc1cc(=O)oc2c1ccc1oc(/C(=N/O)c3ccccc3)c(C)c12	i	i	0.4%	?	-3.3%
Cc1c(NS(=O)(=O)c2cccs2)cccc1-c1nc2cccnc2s1	.	i	22.4µM*	20.8%	?
Cc1cc(F)ccc1-c1cc(C(=O)NCC2CCCCC2)[nH]n1	i	i	12.1%	.	-5.8%
COc1ccc(C(=S)N2CCOCC2)cc1OC(=O)c1ccc([N+](=O)[O-])cc1[N+](=O)[O-]	i	i	22.4µM*	11.6%	6.6%
COc1cc(N(C(C)=O)c2ccc(O)c(C(=O)O)c2)c2ncccc2c1	i	i	23.8%	.	-0.3%
CC(C)/C=C/C(=O)N1CCCC(N2CCN(c3ccccc3F)CC2)C1 (stereo not drawn)	i	i	-2.9%	-1.2%	0.7%
CN(CC(=O)Nc1ccc(F)c(F)c1F)C(=O)c1nn(Cc2ccccc2)c(=O)c2ccccc12	i	i	3.3%	.	1.0%
COc1ccc([C@@H]2[C@@H]3C(=O)N(C(C)(C)C)C(=O)[C@@H]3[C@]3(Cc4ccccc4)C(=O)N(c4cccc(C)c4)C(=O)N23)cc1	i	28.2µM*	-6.7%	-4.9%	-7.0%
COc1ccc(Nc2ncnc3c2cnn3Cc2ccc(C)cc2)cc1	i	i	0.0%	-3.6%	0.9%
COc1cc2[nH]c(C(=O)N3CCc4ccccc4C3)cc2c(OC)c1OC	i	i	22.4µM*	12.5%	-16.0%
O=C(CSc1nnc(-c2ccccc2)n1-c1ccc(Cl)cc1)Nc1ccccc1-c1ccccc1	.	8.91µM*	.	.	.
Cc1c(Cl)cccc1NC(=O)N1CCOc2ccccc21	i	i	12.6µM*	.	.
CC(=O)N1CC(c2ccccc2)C(c2ccc(Cl)cc2)=N1 (stereo not drawn)	i	.	11.2µM*	-3.5%	11.1%
Cc1c(CC(=O)N2CCC(O)CC2)c(=O)oc2cc3c(cc12)CCC1(CCCCC1)O3	i	31.6µM*	1.8%	.	1.8%
COc1cc(C=Nn2c(-c3ccc(F)cc3)n[nH]c2=S)ccc1OCc1ccccc1	.	i	.	.	.
O=c1cc(CNc2cc(C(F)(F)F)cc(C(F)(F)F)c2)nc2sccn12	i	.	17.8µM*	29.3%	-9.5%
c1ccc(CCNc2ncnc3c2cnn3-c2ccccc2)cc1	i	i	15.8µM*	?	-18.1%
COc1cccc(C(=O)Nc2nnc(-c3cccs3)o2)c1	?	i	0.0%	5.0%	7.4%
